Only some compounds are listed: those with a hit (about 8.1% of all), similar ones and a draw of the others.
SW480 rerep: A quantitative high throughput screen for small molecules that induce DNA re-replication in SW480 colon adenocarcinoma cells; SW480 DNA re-replication, Hoechst DNA content imaging, 48 h; Potency, µM (series often up to 46.1 µM), for inactives: at the highest dose re-replication activation, usual class: activators; 340,000 compounds, 1.8% hits; AID 624297, 2012; also: % of control where 0% means no effect; nearly all actives have a fitted effect of over 55% in size
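Image-based DNA-content assay: after two days of treatment, nuclei were labelled with the DNA dye Hoechst and imaged, and hits were compounds raising the count of nuclei showing high fluorescence intensity.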
MCF10A rereplic: A quantitative high throughput screen for small molecules that induce DNA re-replication in MCF 10a normal breast cells. AID 624296, 2012. Potency, µM (doses to about 46.1 µM), for the others: at the top dose activity, positive = re-replication, actives largely listed as activators. MCF 10A DNA re-replication, Hoechst nuclear intensity, 48 h. 350,000 compounds, 2.9% hits; also: % of control where 0% means no effect; nearly all actives have a fitted effect of over 50% in size
KB-V1 MDR tox: qHTS assay for MDR1-selective chemotherapeutics: Primary screen using the drug-selected MDR subline cells KB-V1. KB-V1 MDR cells viability, CellTiter-Glo, 72 h. Potency, µM (highest dose often 46.1 µM), actives largely listed as cytotoxic. 400,000 compounds, 3.4% hits; also: % is scaled to controls: 0 for no effect and ±100 for the full control effect; nearly all actives have a fitted effect of over 60% in size
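Cells of the MDR subline KB-V1 are plated, dosed with compound at multiple concentrations, and incubated 72 h at 37 degrees C; CellTiter-Glo is then added and luminescence read after 10 min.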
KB-3-1 tox: qHTS assay for MDR1-selective chemotherapeutics: Primary screen using the parental adenocarcinoma cell KB-3-1. KB-3-1 viability, CellTiter-Glo ATP luminescence, 72 h. Potency, µM (doses to about 46.1 µM), hits mostly cytotoxic. 400,000 compounds, 1.4% hits. AID 1347075, 2019; also: % is scaled to controls: 0 for no effect and ±100 for the full control effect; nearly all actives have a fitted effect of over 60% in size
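Using CellTiter-Glo luminescence, growth of non-resistant KB-3-1 adenocarcinoma cells is assessed 72 h after pin-tool compound addition at 37 °C. Normalized responses across the concentration series yield fitted curves.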
ELG1 DNA repair: qHTS screen for small molecules that inhibit ELG1-dependent DNA repair in human embryonic kidney (HEK293T) cells expressing luciferase-tagged ELG1; Potency, µM (highest dose often 46.1 µM), without a hit: at the top dose activity change, negative = inhibition, most hits filed as inhibitors; AID 504467, 2011; HEK293T ELG1-luciferase reporter, luminescence, 16 h; DNA damage induced by 5-fluorouridine; 330,000 compounds, 2.3% hits; also: % is scaled to controls: 0 for no effect and ±100 for the full control effect; nearly all actives have a fitted effect of over 55% in size
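Cells (2,000 per well) received 5-fluorouridine plus test compound or DMSO and were incubated 16 hr at 37 °C, 5% CO2. Luciferase activity was read by luminescence 30 min after ONE-Glo addition; signal suppression marked inhibition of damage-induced ELG1 function.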
* hit, by the source's call; i = inactive; ? = inconclusive; . = no result shown; ! = a repeat was not active; [ ] = another dose, or the depositor's remark. Calls follow the shape of the dose curve; as a rule, active = well fitted curve in the direction sought with a large enough effect; inconclusive = small, poorly fitted or top-dose-only effect, or another doubt; inactive = no such curve, though single readings can be large; an effect the other way counts as inactive or inconclusive. Potency is read from the fitted curve at half-maximal effect.

SMILES	SW480 rerep	MCF10A rereplic	KB-V1 MDR tox	KB-3-1 tox	ELG1 DNA repair
Cc1cc(=O)n2c(sc3ccccc32)c1C#N	23.1µM*	?	i	i	5.7%
COC(=O)c1c(-c2ccc(Cl)cc2)noc1N1CCN(c2cccc(C)c2C)CC1	.	.	i	i	.
COc1ccc(CCN2C(=O)c3ccccc3C2c2nnnn2-c2c(C)cccc2C)cc1OC (stereo unspecified)	.	.	?	i	.
COc1cccc(-c2cc(C(=O)Nc3ccncc3)c3ccccc3n2)c1	-5.6%	?	?	i	-10.9%
O=C(NCCc1ccco1)C(=O)NCC1OCCCN1S(=O)(=O)c1ccc(F)cc1 (stereo unspecified)	0.8%	-2.2%	i	i	-1.4%
CC(=O)Oc1ccccc1/C=C/c1ccc2ccccc2[n+]1C	8.4%	?	i	i	?
COc1ccc(OC)c(/C=C/c2ccnc3ccccc23)c1	11.6µM*	5.17µM*	5.17µM*	?	.
C=CCN(CC=C)C(=O)C(=O)c1cc(C)n(-c2ccc([N+](=O)[O-])cc2)c1C	-7.0%	-7.2%	7.31µM*	i	-18.3%
CCNc1nc(N)c(C(=O)C23CC4CC(CC(C4)C2)C3)s1	21.4%	-0.4%	i	i	-12.1%
O=C1Cc2cc(S(=O)(=O)N3CCN(c4ccc(C(F)(F)F)cc4)CC3)ccc2N1	.	.	i	i	.
Cc1cccc(N2CCN(C3(c4ccccc4)C(=O)c4ccccc4C3=O)CC2C)c1 (stereo unspecified)	.	.	?	i	.
O=C1Nc2cc(C(=O)NCCCN3CCCC3)ccc2S/C1=C/c1ccccc1F	18.4µM*	?	i	i	4.1%
CC1(Cc2ccc3ccccc3n2)C(=O)Nc2ccc(OC(F)(F)F)cc21 (stereo unspecified)	.	.	i	i	.
O=C(OCn1ncc(Cl)c(Cl)c1=O)c1ccc(C(F)(F)F)cc1	6.51µM*	6.51µM*	6.51µM*	7.31µM*	?
O=c1[nH]c(S)nc2sc3c(c12)CCCC3	-0.1%	?	i	i	6.1%
Cc1ccc(S(=O)(=O)N2CCN(C(=O)CSC3CCCC3)CC2)c(C)c1	4.5%	15.5%	4.11µM*	i	20.6µM*
Clc1ccc2nc(-c3ccc4c(c3)OCO4)cn2c1	23.1µM*	?	?	?	?
COc1cc(C2CC(=O)Oc3cc(C)c(Cl)c(C)c32)cc(OC)c1OC (stereo unspecified)	-30.8%	?	i	i	15.4%
CC(=O)N1N=C(c2ccccc2)CC1c1cn(C)c2ccccc12 (stereo unspecified)	19.8%	17.4%	23.1µM*	i	?
O=C(Nc1ccc(CN2CCCCC2)cc1)Nc1ccc(Br)cc1Cl	?	16.4µM*	?	13µM*	8.8%
Cc1ccccc1NC(=O)c1sc2nc(-c3ccncc3)ccc2c1N	.	.	i	i	.
O=C(Nc1cccn(Cc2cccc(F)c2)c1=O)NC1CCCCC1	17.1%	-0.6%	i	i	?
Cc1ccc(NC(=O)CSc2cc(=O)n(C)c3ccc(Cl)cc23)c(Br)c1	.	.	i	i	.
COc1ccc2c(C=Nc3c(C)n(C)n(-c4ccccc4)c3=O)c(O)n(Cc3ccco3)c(=O)c2c1	-1.3%	18.4µM*!	i	i	?
O=C(N/N=C/c1cn(-c2ccccc2)nc1-c1cccs1)c1ccc(Cl)cc1	0.9%	?	14.6µM*	?	?
SMILES	SW480 rerep	MCF10A rereplic	KB-V1 MDR tox	KB-3-1 tox	ELG1 DNA repair
C[C@H](CO)NC(=O)c1[nH]cnc1C(=O)Nc1cccc(Cl)c1	.	.	i	i	.
O=C(c1ccc([N+](=O)[O-])s1)N1CCc2ccccc21	-13.2%	-0.1%	i	i	?
COc1ccc(NC(=O)[C@H](COCc2ccccc2)NC(=O)OC(C)(C)C)cc1	10.2%	4.9%	5.17µM*	i	10.0%
CCOc1ccc(S(=O)(=O)/N=C(\N)c2ccccc2)cc1	23.1%	-4.7%	i	i	23.1µM*
COc1ccc(-c2[nH]ncc2/C=C(\C#N)C(=O)NC2CC2)cc1	-3.3%	1.7%	i	i	18.4µM*
Cc1cc(Cl)ccc1NC(=O)CCC(=O)N/N=C/c1cc([N+](=O)[O-])ccc1O	19.9%	0.1%	?	i	7.3µM*
C=CCNCc1cccn1-c1sc2c(c1C#N)CCCC2	-5.5%	0.4%	i	i	?
Cc1ccc2nc(NC(=O)C3CCN(S(=O)(=O)c4cccs4)CC3)sc2c1	9.2%	2.5%	4.61µM*	?	-26.5%
COc1ccc(-c2nn3c(=O)cc(CN4CCN(C(=O)Nc5cc(C)ccc5C)CC4)nc3s2)cc1	.	.	i	i	.
CC1CCC(C(C)C)C(OC(=O)Cn2c(-c3ccc(Cl)cc3)[n+](C)c3ccccc32)C1 (stereo unspecified)	?	?	i	?	?
Cc1cc(=O)c2c(=O)[nH][nH]c2[nH]1	.	.	i	i	.
O=S(=O)(c1ccc(Cl)cc1)N1CCN=C1SCc1cccc(Cl)c1	-12.6%	12.2%	20.6µM*	i	3.1%
CCOc1ccc(NC(=O)CN(C)C(=O)c2cn(-c3ccccc3)nc2-c2cccs2)cc1OCC	8.6%	0.7%	?	i	20.6µM*
Cc1cc(-c2nc3ccccc3s2)ccc1N	?	20.6µM*	18.4µM*	?	.
O=C(NCCOC(=O)c1ccc(Cl)cc1)c1cccnc1	3.9%	3.66µM*	i	i	12.7%
Cc1cc(-c2ccccc2)nc2oc(C(=O)NN)c(N)c12	?	?	i	i	-8.0%
O=C(NC12CC3CC(CC(C3)C1)C2)c1ccc(N2CCNCC2)c([N+](=O)[O-])c1	?	9.9%	23.1µM*	18.4µM*	8.7%
O=C(N/N=C/c1cn(-c2ccccc2)nc1-c1cccs1)c1ccccc1F	?	?	20.6µM*	?	?
Cc1cccc(NC(=O)c2cc(=O)c3ccccc3o2)n1	2.91µM*	90.7%[0.0737 µM]	i	i	?
